According to article PMC8384837, “Expanding the binding specificity for RNA recognition by a PUF domain”:
Where a chain is given by its changes, count along the chain named.

Legend:
Test in all cases: yeast three-hybrid, YBZ-1, SC-Leu-His + 0.5 mM 3-AT, 4 days
Settings in all cases: tags: N-Gal4 AD-HA kept; label: inside an RPR1-promoter hybrid RNA with tandem MS2 sites; ssRNA
PUM1 PUF domain R5-AYF = PUM1 PUF domain R5-AYF (Homo sapiens, UniProt Q14671 828-1176, C1007A;R1008Y;Q1011F)
Procedure, shortened: (§1)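 Matching RNA elements and Pumilio-1 PUF domain libraries, randomized at the three base-contacting residues of every repeat, were co-expressed from a centromeric plasmid in strain YBZ-1 (LexA–MS2 coat fusion, HIS3 reporter). The repeat regions were PCR-amplified and Illumina-sequenced from cells grown four days on SC-Leu (input) or SC-Leu-His + 0.5 mM 3-AT (selection). The interaction score is the log change in variant frequency from input to selection. It is computed in log2, with a pseudocount of 1 for absent variants.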

PUM1 PUF domain R8-RYP = PUM1 PUF domain R8-RYP (Homo sapiens, UniProt Q14671 828-1176, N1122R;Q1126P)
Procedure, shortened: as §1

PUM1 PUF domain R6-IYK = biological target: T1, PUM1 PUF domain R6-IYK (Homo sapiens, UniProt Q14671 828-1176, N1043I;Q1047K)
T1 sequence: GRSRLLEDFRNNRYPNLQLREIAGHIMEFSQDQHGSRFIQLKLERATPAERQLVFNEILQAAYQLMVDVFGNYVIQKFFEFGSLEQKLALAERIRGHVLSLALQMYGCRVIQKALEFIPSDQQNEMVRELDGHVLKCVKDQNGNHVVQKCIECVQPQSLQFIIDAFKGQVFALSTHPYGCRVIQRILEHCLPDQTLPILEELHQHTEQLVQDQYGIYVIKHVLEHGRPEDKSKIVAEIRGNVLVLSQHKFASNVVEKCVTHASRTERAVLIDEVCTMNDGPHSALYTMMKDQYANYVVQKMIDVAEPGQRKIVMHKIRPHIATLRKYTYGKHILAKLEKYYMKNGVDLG
Procedure, shortened: as §1

PUM1 PUF domain R4-PFY = PUM1 PUF domain R4-PFY (Homo sapiens, UniProt Q14671 828-1176, N971P;H972F;Q975Y)
Procedure, shortened: as §1

PUM1 PUF domain R6-GFK = biological target: T2, PUM1 PUF domain R6-GFK (Homo sapiens, UniProt Q14671 828-1176, N1043G;Y1044F;Q1047K)
T2 sequence: T1 sequence with I216G, Y217F
Procedure, shortened: as §1

PUM1 PUF domain R7-RGK = PUM1 PUF domain R7-RGK (Homo sapiens, UniProt Q14671 828-1176, S1079R;N1080G;E1083K)
Procedure, shortened: as §1

PUM1 PUF domain R3-TIE = PUM1 PUF domain R3-TIE (Homo sapiens, UniProt Q14671 828-1176, C935T;R936I;Q939E)
Procedure, shortened: as §1

PUM1 PUF domain R5-SQG = PUM1 PUF domain R5-SQG (Homo sapiens, UniProt Q14671 828-1176, C1007S;R1008Q;Q1011G)
Procedure, shortened: as §1

Question: Which binding signal (PUM1 PUF domain R5-AYF) does the source give for “GGCUAGAACUAGUGGAUCCCCCGGCGCCCGGCGGCUCGAGCCCGGGUAAGUGUAAAUAGUCUGCAUGCCGCCGGGCGCCAUGCCUGCAGGUCGACUCUAGAAAACAUG” here?
Answer: Its binding signal is 3.62 log2 enrichment (interaction score).

Question: And the binding signal (PUM1 PUF domain R8-RYP)?
Answer: The binding signal was 4.32 log2 enrichment (interaction score).

Question: What about the binding signal (PUM1 PUF domain R6-IYK) of the same sequence?
Answer: Its binding signal is 2.06 log2 enrichment (interaction score).

Question: And the binding signal (PUM1 PUF domain R4-PFY)?
Answer: The binding signal was 5.35 log2 enrichment (interaction score).

Question: What about the binding signal (PUM1 PUF domain R6-GFK) of the same sequence?
Answer: The binding signal was 2.55 log2 enrichment (interaction score).

Question: Which binding signal (PUM1 PUF domain R7-RGK) does the source give for “GGCUAGAACUAGUGGAUCCCCCGGCGCCCGGCGGCUCGAGCCCGGGUAAGUUUAAAUAGUCUGCAUGCCGCCGGGCGCCAUGCCUGCAGGUCGACUCUAGAAAACAUG” here?
Answer: The binding signal was 6.69 log2 enrichment (interaction score).

Question: How did the binding signal (PUM1 PUF domain R7-RGK) turn out when “GGCUAGAACUAGUGGAUCCCCCGGCGCCCGGCGGCUCGAGCCCGGGUAAGUCUAAAUAGUCUGCAUGCCGCCGGGCGCCAUGCCUGCAGGUCGACUCUAGAAAACAUG” was run?
Answer: Its binding signal is 5.3 log2 enrichment (interaction score).

Question: “GGCUAGAACUAGUGGAUCCCCCGGCGCCCGGCGGCUCGAGCCCGGGUAAGUGUAAGUAGUCUGCAUGCCGCCGGGCGCCAUGCCUGCAGGUCGACUCUAGAAAACAUG” was tested. Which binding signal (PUM1 PUF domain R3-TIE) did it give?
Answer: Its binding signal is 4.39 log2 enrichment (interaction score).

Question: Which binding signal (PUM1 PUF domain R5-SQG) does the source give for “GGCUAGAACUAGUGGAUCCCCCGGCGCCCGGCGGCUCGAGCCCGGGUAAGUGUUAAUAGUCUGCAUGCCGCCGGGCGCCAUGCCUGCAGGUCGACUCUAGAAAACAUG” here?
Answer: The binding signal was 0.27 log2 enrichment (interaction score).

Question: How did the binding signal (PUM1 PUF domain R5-SQG) turn out when “GGCUAGAACUAGUGGAUCCCCCGGCGCCCGGCGGCUCGAGCCCGGGUAAGUGUGAAUAGUCUGCAUGCCGCCGGGCGCCAUGCCUGCAGGUCGACUCUAGAAAACAUG” was run?
Answer: The binding signal was 3.41 log2 enrichment (interaction score).

Question: Which binding signal (PUM1 PUF domain R8-RYP) does the source give for “GGCUAGAACUAGUGGAUCCCCCGGCGCCCGGCGGCUCGAGCCCGGGUAAGCGUAAAUAGUCUGCAUGCCGCCGGGCGCCAUGCCUGCAGGUCGACUCUAGAAAACAUG” here?
Answer: Its binding signal is 6.03 log2 enrichment (interaction score).

Question: How did the binding signal (PUM1 PUF domain R4-PFY) turn out when “GGCUAGAACUAGUGGAUCCCCCGGCGCCCGGCGGCUCGAGCCCGGGUAAGUGUAUAUAGUCUGCAUGCCGCCGGGCGCCAUGCCUGCAGGUCGACUCUAGAAAACAUG” was run?
Answer: Its binding signal is 3.71 log2 enrichment (interaction score).
